Experimental data: PubChem BioAssay AID1117319 (Southern Research Institute, 2015)
Where “and” joins values, the source holds several entries; their conditions need not be identical. Equal values may be shown once. Screen size: about 260,000 compounds; about 1,500 (0.58%) were called active. About 5% were inconclusive and are not listed. A selection follows. Results with a measured potency or affinity are listed apart. Values without a mark were called inactive.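 The calls were made as follows: active = inhibition above a set limit at one or more doses, reproduced on every date tested; inconclusive = results disagree between test dates, or hit never tested in dose response; inactive = the rest.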

Target: Virion infectivity factor (Human immunodeficiency virus type 1 group M subtype B (isolate BH10)) + Virion infectivity factor (Human immunodeficiency virus type 1 group M subtype B (isolate BRU/LAI)) + Virion infectivity factor (Human immunodeficiency virus type 1 group M subtype B (isolate PCV12)) + Virion infectivity factor (Human immunodeficiency virus type 1 group M subtype B (isolate HXB2)) + DNA dC->dU-editing enzyme APOBEC-3G (Homo sapiens) (UniProt P69720+P69721+P69722+P69723+Q9HC16)
Assay: HIV-1 Vif–A3G interaction blockers – biochemical, TR-FRET, GST-Vif 1-94, biotin-A3G peptide, dose response retest, primary screen (AID 1117319);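 also: Vif residues 1-94 fused to GST binding biotinylated APOBEC3G peptide 110-148; 0% = full assay without inhibitor and 100% = GST in place of GST-Vif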
Conditions: TR-FRET GST-Vif / biotin-A3G peptide binding; stronger effect = higher value

SMILES | inhibition
COc1ccc(C(=O)N(C)C(C)c2nccs2)cc1OC1CCN(C(C)=O)CC1 (stereo not drawn) | -6.6%
CC1(C)CC2(CC(c3ccccc3)c3ccc(O)cc3O2)NC(=S)N1 (stereo not drawn) | 0.62%
CC1(C)CC2(CC(c3ccccc3F)c3cc(Cl)c(O)cc3O2)NC(=S)N1 (stereo not drawn) | 0.09%
Cc1cc(C)c(C(=O)NC2CC(C)(C)Cc3c2cnn3-c2ccccc2)o1 (stereo not drawn) | 1.78%
O=[N+]([O-])c1ccc(/C=N/Nc2nc(N3CCCCCC3)nc(N3CCCCCC3)n2)o1 | 10.1%
O=[N+]([O-])c1ccc(-c2ccc(/C=N/Nc3nc(N4CCCC4)nc(N4CCCC4)n3)o2)cc1 | -1.43%
COC(=O)C1=C(CS(=O)(=O)c2ccc(Cl)cc2)NC(=O)NC1c1ccc(O)cc1 (stereo not drawn) | 9.59%
CC(C)N(C(=O)CSc1nnc(-c2cc3ccccc3cc2O)n1Cc1ccco1)C(C)C | 9.68%
CC(=O)c1cccc(NC(=O)c2ccoc2C)c1 | 7.62%
CC1(C)N=C(c2ccccc2)C(=O)N1 | 1.67%
CC(C)[C@H](NC(=O)c1ccco1)C(=O)OCC(=O)c1ccc2c(c1)NC(=O)CO2 | 30.8%
COc1cc(C(=O)NNC(=S)NC(=O)c2ccc(F)cc2)cc(OC)c1OC | 13.5%
CCN(CC)CCn1c2ccccc2c2nc3ccccc3nc21 | -1.16%
CCc1cc2c(=O)c(-c3nc4ccccc4n3C)c(C)oc2c(CN(CC)CC)c1O | -0.78%
CC1=CN2C(=N)/C(=C/c3ccco3)C(=O)N=C2S1 | 14.9%
CC1=CN2C(=N)/C(=C/c3ccc(Sc4ccc(C)cc4)o3)C(=O)N=C2S1 | -0.88%
O=C(Nc1cccc2c1[nH]c1ccccc12)C(F)(F)F | -2.08%
COc1cc2[nH]c3c(Cl)ncnc3c2cc1OC | -0.29%
COc1ccc2c([N+](=O)[O-])c(Cl)[nH]c2c1 | 21.2%
COc1ccc(C)cc1S(=O)(=O)NCC(c1ccco1)N1CCc2ccccc2C1 (stereo not drawn) | -3.21%

SMILES | inhibition
N#CC1=C(N)OC2=C(C(=O)CC(c3ccco3)C2)C1c1ccc(OCc2c(F)cccc2Cl)cc1 (stereo not drawn) | 13.6% and 14.7%
COc1cccc(C2C(C#N)=C(N)OC3=C2C(=O)CCC3)c1OC(=O)c1ccco1 (stereo not drawn) | 22.1%
Cc1ccc(NC(=O)C(C)Sc2nc(-c3ccccc3)cc(=O)[nH]2)cc1 (stereo not drawn) | -0.75%
O=C1C=C(c2ccccc2)C(c2ccccc2)C1 (stereo not drawn) | 0.24%
O=C(COc1ccccc1)N1CCN(c2ccccc2)CC1 | 10.3%
Cc1onc(-c2ccccc2Cl)c1C(=O)N1CCCC1 | -6.38%
COc1ccc(N2CCN(C(=O)c3ccc(C)cc3Cl)CC2)cc1 | 6.52%
COc1ccc(N2CCN(C(=O)COC(=O)c3c(-c4ccccc4)noc3C)CC2)cc1 | -5.58%
COc1ccc(N2CCN(C(=O)COc3ccc4ccccc4c3)CC2)cc1 | 2.55%
COc1ccc(S(=O)(=O)N2CCN(C(=O)c3c(-c4ccccc4)noc3C)CC2)cc1 | 0.45%
Cc1onc(-c2ccccc2Cl)c1C(=O)N1CCN(c2ccccc2)CC1 | -3.16%
COc1ccc(C(=O)N2CCN(c3cccc(Cl)c3)CC2)cc1 | -2.36%
CCS(=O)(=O)N1CCC(C(=O)NC2CCCCCCC2)CC1 | 1.17%
Cc1cc(C(=O)N2CCN(S(=O)(=O)c3ccc(C)c(C)c3)CC2)no1 | 3.5%
COc1ccc(C)cc1NC(=O)c1cnc2scc(C)n2c1=O | -5.79%
COc1ccc2cc(C3CC(c4cccs4)=NN3S(C)(=O)=O)c(Cl)nc2c1 (stereo not drawn) | -0.38%
COc1ccc2[nH]c(C(=O)NCc3ccccc3)c(C)c2c1 | 1.63%
Cc1ccc(NS(=O)(=O)c2csc(C(N)=O)c2)cc1C | -5.43%
CN(CC(=O)NCCc1ccc(S(N)(=O)=O)cc1)Cc1ccc(Cl)cc1Cl | 4.74%
Cc1cc([N+](=O)[O-])nn1CC(=O)N1CCc2ccccc2C1 | -2.29%

SMILES | inhibition
Cc1ccc(C)c(NC(=O)CN(C)C(=O)Cc2coc3cc(C)c(C)cc23)c1 | 0.3%
O=C(COC(=O)c1cnccn1)Nc1cc(S(=O)(=O)N2CCOCC2)ccc1Cl | -11.1%
COc1cc(-c2nc3ccccn3c2/N=C/c2cc(OC)c(O)cc2Cl)ccc1O | 22.2%
O=[N+]([O-])c1ccc(-c2ccc(C=Nc3cccc4ccccc34)o2)cc1 | 3.05%
CN(C)c1ccc(-c2nc3ccccn3c2/N=C/c2ccc(Br)cc2)cc1 | 6.4%
Cc1ccc(Nc2c(-c3ccco3)nc3ccccn23)cc1 | 12%
O=[N+]([O-])c1ccc(-c2ccc(/C=N/c3c(-c4ccco4)nc4ccccn34)o2)cc1 | 7.55%
O=[N+]([O-])c1cc(-c2ccc(/C=N/n3cnnc3)o2)ccc1Cl | 6.34%
Cc1cc([N+](=O)[O-])c(C)cc1-c1ccc(/C=N/n2cnnc2)o1 | 1.64%
c1ccc(Nc2c(-c3ccco3)nc3ccccn23)cc1 | -2.7%
COc1cc2[nH]c(=S)n(Cc3cccs3)c(=O)c2cc1OC | -5.73%
Cc1cc(C)cc(OCC(=O)NN2C(=O)c3ccccc3C2=O)c1 | 2.37%
Cc1ccc(N(CC(=O)NC(C)(C)C)C(=O)CS(=O)CC(=O)Nc2ccc(F)cc2)cc1 (stereo not drawn) | 10.4%
CCN(CC(=O)Nc1ccc(OC)cc1)C(=O)c1ccc2c(c1)NC(=O)C(C)S2 (stereo not drawn) | 6.39%
COc1cccc(C(=O)N2CCN(C(=O)c3cccc4ccccc34)CC2)c1OC | 1.56%
CSC1=N/C(=C\c2ccccc2)C(=O)N1C | 4.78%
O=C(CN1C(=O)S/C(=C/c2ccccn2)C1=O)N1CCOCC1 | 2.37%
CCCCCn1c(=NC(=O)c2ccco2)c(C(=O)OCC)cc2c(=O)n3ccccc3nc21 | 4.41% and -0.06%
